# Results as given in PubChem BioAssay (NCI).
# Compounds without any hit were thinned out: in the full panel of roughly 83,000, 20% have a hit.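 Cell lines were cultured in 96-well plates, exposed to a single compound concentration, and assessed for percent growth 48 hours later.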 Active and inactive are the calls of the source. The calls were made as follows: active = growth percent below 10; inactive = the rest.
# System: HL-60(TB) leukemia
# Test: NCI-60 one-dose screen, 48 h (100 = growth as untreated, 0 = no growth, -100 = all killed)
# Conditions: 10 µM unless noted
row,Compound,growth
1,N#C/C(=C\C=C\c1ccc(-c2cc(Cl)ccc2Cl)o1)c1nc2ccccc2s1,97.7% (inactive)
2,CCCCCCCC/C=C\CCCCCCCCOc1cccc(CC(=O)NCC[N+](C)(C)C)c1,61.1% (inactive)
3,CCCCc1ccc(C(N)=O)nc1,88.2% (inactive)
4,Cc1c(C(=O)CCl)c(=O)n(-c2ccccc2)n1C,56.9% (inactive)
5,CC(Cc1cccc2ccccc12)C(N)=O (stereo not given),99.5% (inactive)
6,Brc1ccc2[nH]cc(-c3cncn3CCc3ccccc3)c2c1,39.3% (inactive)
7,O=C(CN1N=C(c2ccc(F)cc2)CCC1=O)Nc1nccs1,95.3% (inactive)
8,O=C1OC(c2ccc(-c3ccccc3)cc2)=C/C1=C/c1c(Cl)cccc1Cl,77.8% (inactive)
9,C=CCn1cc(-c2nc3ccccc3s2)c2cc(-c3ccc4c5c(cccc35)C(=O)N(CCO)C4=O)ccc21,101% (inactive)
10,O=[N+]([O-])c1ccc(-c2cn(-c3ccccc3)c(-c3ccccc3)n2)cc1,87% (inactive)
11,O=C1NC(=S)N[C@H]1CC(=O)n1cnc2ccccc21,109% (inactive)
12,COC(=O)[C@@]12OC[C@]34[C@H]([C@@H](O)[C@@H]1O)[C@@]1(C)[C@H](O)C(=O)C=C(C)[C@@H]1C[C@H]3OC(=O)C(OC(C)=O)[C@@H]24 (stereo not given in full),-59% (active)
13,COc1ccc(C(=O)C2CC2c2ccc(Cl)cc2)cc1 (stereo not given),14.1% (inactive)
14,CSC(=N\N=C\c1ccc(N(C)C)cc1)/N=C/N(C)C,105% (inactive)
15,CC(C)CSc1oc(-c2ccccc2)nc1S(=O)(=O)c1ccccc1,82% (inactive)
16,CCCCOc1nc2ccc(Cl)cc2cc1/C=C/C(=O)/C=C1/CC(c2cc3cc(Cl)ccc3nc2OCCCC)Nc2ccccc2N1 (stereo not given),101% (inactive)
17,CCN(CC)CCCOCCCNc1cc(OC)cc2cccnc12,107% (inactive)
18,CCCCOc1nc2ccc(C)cc2cc1/C=C/C(=O)/C=C(O)/C=C/c1cc2cc(C)ccc2nc1OCCCC,99% (inactive)
19,CCOC(=O)C1C(=O)C=C(c2ccccc2)CC1c1sc(N(C)Cc2ccccc2)nc1Cl (stereo not given),78.4% (inactive)
20,O=Cc1ccc2nc(C(Cl)(Cl)Cl)ccc2c1,104% (inactive)

row,Compound,growth
1,CCC(c1ccc(OC)cc1)C(CC)c1ccc(O)c(CN2CCCCC2)c1 (stereo not given),52.6% (inactive)
2,Nc1cccc(Cl)c1N,79% (inactive)
3,Cc1ccc(S(=O)(=O)NCCNc2cc(-c3cn(C(C)(C)C)nc3-c3cccc(O)c3)ccn2)cc1,65.8% (inactive)
4,CCCCCN(CCCCC)CCCCCCCCN1CCCc2ccccc21,-14.2% (active)
5,Cc1ccc(-n2nnnc2N)c(C)c1,117% (inactive)
6,CCCCCCCCn1ccc2cc(NC(=O)CN3CCN(c4cc(C)nc(Cl)n4)CC3)ccc21,83.3% (inactive)
7,CCOC(=O)CSc1nc2sc3c(c2c(=O)n1-c1ccccc1)CCCCC3,109% (inactive)
8,COC(=O)C(N)CC(C)C (stereo not given),94.6% (inactive)
9,Cc1nn(-c2ccccc2)c(N)c1N=C1NC(=O)/C(=C/c2ccc(Cl)cc2)S1,74.3% (inactive)
10,COC(=O)c1c2c(c(C)[n+]([O-])c1C)C(=O)C(NCc1ccc(Br)cc1)=CC2=O,-19.9% (active)
11,O=c1ccn(C2CCCO2)c(=O)[nH]1 (stereo not given),111% (inactive)
12,CCN(C(=O)CN1CCN(c2cc3c(cc2F)c(=O)c(C(=O)O)cn3C2CC2)CC1)c1nc(-c2ccc(OC)cc2)cs1,30.1% (inactive)
13,COc1ccc(-c2nc3sc(-c4cc(OC)c(OC)c(OC)c4)nn3c2/C=C2/C(=O)Nc3ccc(F)cc32)cc1,35.8% (inactive)
14,O=C(/C=C(O)/C=C/c1ccc(SC(F)(F)F)cc1)/C=C/c1ccc(SC(F)(F)F)cc1,81.9% (inactive)
15,COc1ccc(-c2nc(SCC(=O)Nc3ccc(C(=O)/C=C/c4ccc(Cl)cc4)cc3)[nH]c(=O)c2C#N)cc1,105% (inactive)
16,ClC1=NC(Cl)C(Cl)=N/C1=N\c1ncn[nH]1 (stereo not given),-64.6% (active)
17,NC(=O)c1cccc(-c2ccc(S(=O)(=O)Nc3ccc4c(c3)N(C(=O)C3CC3)CCC4)cc2)c1,1.43% (active)
18,Cc1ccc(C2NC(=S)N3C(c4ccc(C)cc4)NC(=S)N23)cc1 (stereo not given),-23.9% (active)
19,COc1ccc2[nH]cc(-c3noc(C(=O)c4cn(C)c5ccc(F)cc45)n3)c2c1,81.7% (inactive)
20,CCNNC(=O)[C@@H]1[C@H](c2cc(OC)c(OC)c(OC)c2)c2cc3c(cc2[C@H](O)[C@H]1CO)OCO3,-24.1% (active)
